PubChem BioAssay (EPA / NIEHS)
The source made the active and inactive calls. How the source made its calls: active means hit-call score of the fitted dose curve at least 0.9, where 1 is the maximum; inactive means score below 0.9.

Assay: APR_HepG2_p53Act_24hr: Apredica 24-hour HepG2 Assay for p53 Activation (AID 2282913)
Conditions: high-content imaging, actives raise or lower the signal
Description: APR_HepG2_24hr is a cell-based, multiplexed-readout assay that uses HepG2, a human liver cell line, with measurements taken at 24 hours after chemical dosing in a 384-well plate.APR_HepG2_p53Act_24hr is one of 10 assay component(s) measured or calculated from the APR_HepG2_24hr assay. It is designed to make measurements of dna content, a form of viability reporter, as detected with fluorescence intensity signals by HCS Fluorescent Imaging technology.Data from the assay component APR_HepG2_p53Act_24hr was analyzed into 1 assay endpoint. This assay endpoint, APR_HepG2_p53Act_24hr, was analyzed with bidirectional fitting relative to DMSO as the negative control and baseline of activity. Using a type of viability reporter, measures of protein for gain or loss-of-signal activity can be used to understand the signaling at the pathway-level as they relate to the gene TP53. Furthermore, this assay endpoint can be referred to as a primary readout, because this assay has produced multiple assay endpoints where this one serves a signaling function. To generalize the intended target to other relatable targets, this assay endpoint is annotated to the dna binding intended target family, where the subfamily is tumor suppressor.
Cells were treated with dimethyl sulfoxide (DMSO) as a solvent control at a final concentration of 0.5% v/v or with compounds in DMSO with a resulting final DMSO concentration of 0.5% v/v. Compound treatment was done at concentrations of 0.39, 0.78, 1.56, 3.12, 6.24, 12.5, 25, 50, 100, and 200 uM in duplicate on each plate. Cells were treated with compounds for 1, 24, or 72 hr. Carbonyl […] m-chloro-phenylhydrazone (CCCP) and taxol were used as positive controls for mitochondrial function and cytoskeletal stability, respectively; DMSO served as the negative control for this experiment. Cells were fixed by the direct addition of 50 uL formaldehyde in Hank's Balanced Salt Solution (HBSS) to a final concentration of 3.7%. After incubation in the fixation medium for 30 min at room temperature (293-298 K), cells were rinsed twice with HBSS and treated with cell permeabilization buffer (16 uL of 0.5% Triton X-100) for 10 min at room temperature (293-298 K) before labeling. For mitochondrial membrane potential and mitochondrial measurements, pre-fixed cells were incubated with 50 uL of MitoTracker Red CMXRos (Invitrogen) at a concentration of 250 nM for 30 min before fixation. In the remaining cases, post-fixed cells were labeled by incubation with a multiplexed mixture of primary antibodies in HBSS for 60 min at room temperature (293-298 K) to detect immunoreactivity of c-Jun (1:500), phospho-histone H3 (1:100), phospho-histone H2A.x (1:200), p53 (1:400), alpha-tubulin (1:200) and Hoechst 33342 (2 ug/mL). Cells were labeled for multiplexed imaging on two separate plates: a) Hoechst 33342, MitoTracker Red, phospho-histone H3, and alpha-tubulin, and b) Hoechst 33342, phospho-histone H2A.x, and c-Jun. A final rinse with HBSS (50 uL) was performed before analysis. The primary and secondary antibodies for the proteins were phospho-histone H3 (rabbit anti-phospho-histone H3 and FITC-donkey anti-rabbit IgG), phospho-histone H2A.x (mouse anti-phospho-histone H2A.x and FITC-donkey anti-mouse IgG), c-Jun (rabbit anti-phospho-c-Jun and Cy3-donkey anti-rabbit IgG), p53 (sheep anti-p53 and Cy5-donkey anti-sheep IgG), alpha-tubulin (mouse anti-alpha-tubulin and Cy5-donkey anti-mouse IgG). These antibodies are available as the CellCiphr HepG2 assay kit (Millipore).Digital images of each well were captured using a Cellomics ArrayScan VTI (Thermo Scientific Cellomics) (0.8 NA objective, 0.63x optical coupler, and XF-93 filter set) at 20x magnification. The images were acquired using the autofocus feature of the ArrayScan instrument, which entails the following steps. First, the camera focuses on channel 1 (Hoechst 33342), where nuclei are identified. Second, a Z offset of 1 um is used for capturing mitochondria (MitoTracker Red). […]

Compound	outcome	AC50
CCC(O)=C1C(=O)CC(C(=O)O)CC1=O (stereo not given)	inactive	
CCCCC(CC)CN1C(=O)C2C3C=CC(C3)C2C1=O (stereo not given)	inactive	
CCOC(=O)COc1cc(-n2ncc(C(F)(F)F)c(C)c2=O)c(F)cc1Cl	inactive	
CC(=O)[C@H]1CC[C@H]2[C@@H]3CCC4=CC(=O)CC[C@]4(C)[C@H]3CC[C@]12C		94.1 µM (active)
CCCCCCC(C)OC(=O)COc1nc(F)c(Cl)c(N)c1Cl (stereo not given)	inactive	
C=CCOC(Cn1ccnc1)c1ccc(Cl)cc1Cl (stereo not given)	inactive	
CCCN(CCC)C(=O)SCC	inactive	
COC(=O)c1cccc(C)c1S(=O)(=O)NC(=O)Nc1nc(OCC(F)(F)F)nc(N(C)C)n1	inactive	
COc1nc(C)nc(NC(=O)NS(=O)(=O)c2ccccc2OCCCl)n1	inactive	
N[C@@H](Cc1cc(I)c(Oc2ccc(O)c(I)c2)c(I)c1)C(=O)O	inactive	
CCN(Cc1c(F)cccc1Cl)c1c([N+](=O)[O-])cc(C(F)(F)F)cc1[N+](=O)[O-]	inactive	
CCOC(=O)[C@H](C)Oc1ccc(Oc2nc3ccc(Cl)cc3o2)cc1	inactive	
C[C@]12C[C@H](O)[C@H]3[C@@H](CCC4=CC(=O)CC[C@@]43C)[C@@H]1CC[C@@H]2C(=O)CO		86.2 µM (active)
c1ccc(Nc2ccccc2)cc1	inactive	
COC(=O)c1c(Cl)nn(C)c1S(=O)(=O)NC(=O)Nc1nc(OC)cc(OC)n1	inactive	
CC(C)(c1ccc(O)cc1)c1ccc(O)cc1	inactive	
O=C(O)c1ccccc1	inactive	
COC(=O)c1ccc(CNS(C)(=O)=O)cc1S(=O)(=O)NC(=O)Nc1nc(OC)cc(OC)n1	inactive	
COC(=O)c1ccccc1C(=O)O	inactive	
CSC(=O)c1cccc2nnsc12	inactive	

Compound	outcome	AC50
CCCCOC(=O)C(C)Oc1ccc(Oc2ccc(C(F)(F)F)cn2)cc1 (stereo not given)	inactive	
CCOC(=O)C(C)Oc1ccc(Oc2nc3ccc(Cl)cc3o2)cc1 (stereo not given)	inactive	
OB(O)O	inactive	
COCCO	inactive	
O=C(Nc1ccc([N+](=O)[O-])cc1Cl)c1cc(Cl)ccc1O		1.49 µM (active)
CCOC(=O)c1ccc(O)cc1	inactive	
CC(C)CCCCCCc1ccc(O)cc1	inactive	
CC(C)(C)[C@@H](O)[C@@H](Cc1ccc(Cl)cc1)n1cncn1	inactive	
CCOC(=O)NCCOc1ccc(Oc2ccccc2)cc1	inactive	
C[C@]12CC[C@@H]3c4ccc(O)cc4C[C@@H](CCCCCCCCCS(=O)CCCC(F)(F)C(F)(F)F)[C@H]3[C@@H]1CC[C@@H]2O (stereo not given in full)	inactive	
O=C(O)C1(C(=O)Nc2ccc(Cl)cc2Cl)CC1	inactive	
C#CCOC(=O)[C@@H](C)Oc1ccc(Oc2ncc(Cl)cc2F)cc1	inactive	
CCCOC(=O)NCCCN(C)C	inactive	
CC(=O)S[C@@H]1CC2=CC(=O)CC[C@]2(C)[C@H]2CC[C@@]3(C)[C@@H](CC[C@@]34CCC(=O)O4)[C@H]12		54.7 µM (active)
O=C(c1ccccc1)C1CCCCC1	inactive	
CN(C)C(=O)Nc1ccc(Cl)c(Cl)c1	inactive	
C#C[C@]1(O)CC[C@H]2[C@@H]3CCC4=CC(=O)CC[C@@H]4[C@H]3CC[C@@]21CC	inactive	
Oc1ccc(C(c2ccc(O)cc2)C(Cl)(Cl)Cl)cc1	inactive	
COC(=O)CSc1cc(N=c2sc(=O)n3n2CCCC3)c(F)cc1Cl	inactive	
CCCCC(CC)COC(=O)c1ccccc1C(=O)O (stereo not given)	inactive	
